# CHO-K1 Ca antag: nonselective inhibitor or artifact in parental CHO-K1 cells; ATP-induced calcium, Fluo-8 fluorescence; inhibition, % at 3 µM; 0.6% of 360,000 active; AID 602250;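 active = inhibition above a per-plate cutoff, the plate's mean sample inhibition plus 3 SD, cut at about 24% in these data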;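 note: 0% = DMSO plus EC80 ATP and 100% = DMSO alone without ATP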
# CHRM1 PAM: human CHRM1 positive allosteric modulation; P11229; CHO-K1 hM1, Fluo-8 calcium fluorescence, ACh EC20; 0% = ACh EC20, 100% = maximal ACh; activation, % at 3 µM; 0.088% of 360,000 active; in the data active = activation above about 19%, passing the limit was not always enough
# Target sequence (P11229 whole entry, looked up): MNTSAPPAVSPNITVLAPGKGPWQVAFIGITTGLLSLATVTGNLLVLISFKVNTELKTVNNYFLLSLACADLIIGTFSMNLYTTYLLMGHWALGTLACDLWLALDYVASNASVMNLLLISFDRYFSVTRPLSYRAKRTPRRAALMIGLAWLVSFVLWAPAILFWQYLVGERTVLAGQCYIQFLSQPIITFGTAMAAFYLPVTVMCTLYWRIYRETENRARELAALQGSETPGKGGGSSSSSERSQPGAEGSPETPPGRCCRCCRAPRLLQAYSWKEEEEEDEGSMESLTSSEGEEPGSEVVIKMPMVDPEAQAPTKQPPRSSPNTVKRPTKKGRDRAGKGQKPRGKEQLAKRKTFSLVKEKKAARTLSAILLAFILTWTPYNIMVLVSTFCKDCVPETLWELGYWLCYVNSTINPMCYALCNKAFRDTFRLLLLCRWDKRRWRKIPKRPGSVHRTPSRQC
# M1 ag parental: M1 agonist counterscreen hit in parental CHO-K1 cells; Fluo-8 calcium fluorescence; scaled to maximal ATP response, vehicle zero; activation, % at 3 µM; 0.48% of 360,000 active; AID 602248; in the data active = activation above about 15%;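 note: untransfected CHO-K1 host cells lacking M1 receptor as counterscreen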
# M1 antag: antagonists of human M1 muscarinic receptor. 1.3% of 360,000 active. P11229. AID 588852. CHO-K1 hM1, Fluo-8 calcium fluorescence, ACh EC80 antagonist. inhibition, % at 3 µM;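 active = percent inhibition above its own plate's cutoff, namely the mean of that plate's compound wells plus 3 SD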;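 note: peak over basal fluorescence ratio during 140 s after agonist addition; 0% = ACh EC80 plus DMSO and 100% = DMSO alone without agonist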
# CHO-K1 Ca PAM: counter-screen for M1 PAMs: effect in parental CHO-K1 cells; activation, % at 3 µM; 0.02% of 360,000 active; AID 602247; ATP EC20, Fluo-8 calcium fluorescence; 0% at ATP EC20, 100% at ATP max;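 active = activation above the run cutoff, the mean activation of all test compounds plus 3 SD, cut at about 40% in these data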;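 note: peak over basal fluorescence ratio in a 140 s read after ATP addition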
# CHRM1 agonist: agonists of human M1 muscarinic receptor; 0.33% of 360,000 active; P11229; activation, % at 3 µM; CHO-K1 hM1, Fluo-8 calcium fluorescence, agonist mode; 0% DMSO, 100% acetylcholine EC100;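 active = activation above the run's mean compound activation plus 3 SD, cut at about 16% in these data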;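 note: peak over basal fluorescence ratio within a 140 s kinetic read after compound addition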
# * = called active by the depositor. Compounds with a hit are over-represented: about 2.4% of the library has one in this group of screens.
SMILES,CHO-K1 Ca antag,CHRM1 PAM,M1 ag parental,M1 antag,CHO-K1 Ca PAM,CHRM1 agonist
Cn1nc(C(C)(C)C)cc1C(=O)NCc1ccc(N2CCCC2=O)cc1,28.9*,-12.9,11.2,23.8,-7.9,3.1
CCSc1nnc(NC(=O)NC(CC)(C(F)(F)F)C(F)(F)F)s1,34.5*,-1.6,6.8,6.8,-4.5,0.6
COc1ccc(N2CCN(C(=O)CN3CCN(C(c4ccccc4)c4ccccc4)CC3)CC2)cc1,-16.3,-23.6,1.3,64.6*,26.0,-10.2
COc1ccc(NC(=O)CC2(CC(=O)N3CCOCC3)CCCC2)cc1Cl,16.9,-16.7,0.1,56.1*,-18.6,-7.6
CCOC(=O)c1c(NC(=O)CSc2n[nH]c(CNc3ccccc3)n2)sc(C)c1C,-3.6,18.3,-0.7,-12.4,22.1,1.4
CCCCN1C(=N)N([C@@H](CCC)CN2CCC[C@H]2CN2C(N)=NC[C@@H]2Cc2ccccc2)C[C@H]1Cc1ccccc1,-15.1,-35.0,-0.2,36.4*,16.8,-13.3
O=C1C(=O)N(CCCc2ccccc2)c2ccccc21,-4.2,6.3,0.4,-13.6,13.3,18.3*
N#Cc1ccsc1NC(=O)CCN1CCN(C(c2ccccc2)c2ccccc2)CC1,-26.1,-23.4,0.0,29.8*,3.0,-10.8
COc1cccc(NC(=O)N2CCC(NC(=O)C3CCCCC3)CC2)c1,-12.3,28.4*,0.2,-0.7,13.4,-2.2
Cc1ccc(O)c(NC(=O)c2ccc3c(c2)C(=O)N(Cc2cccnc2)C3=O)c1,33.0*,0.8,8.5,29.8,-25.3,8.3
c1ccc(Cn2c(-c3ccccc3)c[n+]3c2SCCC3)cc1,-9.6,-25.1,1.0,98.1*,20.3,-9.0
NNC(=O)c1cc2sccc2s1,-2.5,0.9,0.8,2.6,-5.8,0.1
CC(C)CN(C(=O)c1cccc(S(=O)(=O)N2CCN(Cc3ccccc3)CC2)c1)C1CCS(=O)(=O)C1 (stereo not given),-10.4,24.7*,-0.4,-32.0,-9.2,-1.4
COCC(=O)NC1CC2CCCC(C1)N2Cc1ccccc1 (stereo not given),-7.9,2.7,0.7,-5.7,6.4,-5.1
O=C(Nc1ccc(OC(F)(F)F)cc1)C1CCCN(C(=O)c2ccc(Cl)cc2)C1 (stereo not given),13.5,-13.8,20.0*,30.7,-14.5,0.5
C=CCNC(=S)Nc1cccc2ccccc12,-21.5,6.2,0.3,-7.3,22.4,-6.9
Cc1cc(C)n2c(nc3ccccc32)c1C(=O)NCc1ccccc1,-18.8,8.2,2.0,-12.9,27.9,-4.1
CCOC(=O)/C=C/[C@H]1CC(c2ccccc2)(c2ccccc2)CO1,-11.8,-2.0,-0.3,-2.1,10.8,-5.7
c1ccc(CN2CCC(Nc3nc(-c4cccs4)nc4ccccc34)CC2)cc1,-4.2,7.9,15.8*,1.6,20.5,-0.7
COc1ccc(N(C)S(=O)(=O)c2cccc(C(=O)OCC(=O)NCc3ccccc3OC)c2)cc1,-0.1,-13.4,9.7,25.2*,2.5,1.0
CC(O)(c1ccncc1)c1nc(-c2cccc(C(F)(F)F)c2)cs1 (stereo not given),5.5,-10.6,7.3,29.8*,4.5,-2.0
O=C(c1ccco1)N1CCN(C(=O)c2ccc(Br)o2)CC1,-3.7,6.5,0.8,-11.6,16.3,-4.0
Cc1ccc(S(=O)(=O)Nc2ccc(C(=O)N3CCCC3)cc2)cc1,-7.0,5.3,1.9,1.3,12.8,-2.4
CCC(C)c1ccc(NC(=S)N2CCN(S(C)(=O)=O)CC2)cc1 (stereo not given),-12.0,0.3,0.4,0.6,5.1,-3.5
COc1ccc(NC(=O)CSc2nc(N)c(NC(=O)c3ccccc3F)c(=O)[nH]2)cc1,5.0,14.4,0.1,-11.9,-2.1,-0.6
CCN(CC)c1ccc(C(=O)OCC(=O)Nc2cc(C)on2)cc1,-11.6,-5.7,0.8,9.2,-7.6,0.9
Cc1ccc(/C=C(\C#N)C(=O)Nc2cccc(C)n2)cc1,-15.2,14.1,1.8,-28.0,27.5,-2.0
NC(=O)c1ccsc1NC(=O)CSc1ccccc1F,-13.6,4.7,5.4,-19.4,14.8,4.2
